# Experimental data from PubChem BioAssay (EPA / NIEHS).
# Activity calls are given as the source filed them. Rule for the calls: active = hit-call score of the fitted dose curve at least 0.9, where 1 is the maximum; inactive = score below 0.9.
# Test: CEETOX_H295R_OHPROG: CeeTox H295R High-throughput Steroidogenesis Assay for OH-Progesterone (OHPROG) (AID 2283435)
# Conditions: actives raise or lower the signal
# Protocol: CEETOX_H295R is a cell-based, multiplexed-readout assay that uses H295R, a human adrenal gland cell line, with measurements taken at 48 hours after chemical dosing in a 96-well plate.CEETOX_H295R_OHPROG is one of 23 assay component(s) measured or calculated from the CEETOX_H295R assay. It is designed to make measurements of hormone induction, a form of inducible reporter, as detected with absorbance signals by HPLC-MS-MS technology.Data from the assay component CEETOX_H295R_OHPROG was analyzed into 1 assay endpoint. This assay endpoint, CEETOX_H295R_OHPROG, was analyzed with bidirectional fitting relative to DMSO as the negative control and baseline of activity. Using a type of inducible reporter, gain or loss-of-signal activity using HPLC-MS-MS was used to understand synthesis of 17alpha-hydroxyprogesterone in H295R cell line at 48hr of chemical exposure. To generalize the intended target to other relatable targets, this assay endpoint is annotated to the steroid hormone intended target family, where the subfamily is progestagens.
# Cell culture and media preparation procedures were conducted in accordance with OECD Test No. 456 guidelines, with minor modifications. H295R cells (ATCC CRL-2128) were expanded for 5 passages and frozen in batches in liquid nitrogen. Prior to the steroidogenesis assay, H295R cells were thawed and passed at least 4 times. The maximum passage was 10. Cells were maintained in a 1:1 mixture of DMEM/F12 supplemented with 5ml/L ITS+ Premix (BD Bioscience) and 12.5 ml/L Nu-Serum (BD Bioscience). After seeding cells into 96-well plates at 50-60% confluency, cells were allowed to adhere overnight. Prior to chemical testing, culture medium was replaced with 175 uL medium containing 10 uM forskolin to stimulate steroidogenesis for 48 hours. Following prestimulation, forskolin medium was replaced with medium containing test chemical solubilized in DMSO (ensuring a final concentration of 0.1% DMSO). Test chemicals were incubated for 48 hours, then the medium was removed and split into 2 vials containing approximately 75uL each, and stored at -80 C prior to hormone analysis. For steroid quantification, media samples were shipped to OpAns, LLC (Durham, NC) on dry ice, and samples were thawed to room temperature prior to liquid-liquid extraction. Steroid hormones were extracted from media samples using methyl tertbutyl ether (MTBE). An extra derivatization with dansyl chloride was included for estrogen (estrone and estradiol) detection only. Steroid hormones were separated by HPLC, eluted using a reverse phase C18 gradient with electrospray positive ionization, followed by quantification by tandem mass spectrometry (MS/MS). Data were acquired on a MassHunter Workstation Acquisition version B03.01 (Agilent Technologies, Inc.) and processed using MassHunter Quantitative Analysis for QQQ. Accuracy was determined for each hormone analyte from 3 standards to determine upper and lower limits of quantification (ULOQ and LLOQ, respectively) using a 7-point standard curve. Precision and accuracy of the extraction and quantification methods were calculated as the percent relative standard deviation (%RSD) of the spiked standards and percent spiked standard recovered, respectively. […] Test medium was removed following chemical exposure, and cell viability was evaluated in the same wells by MTT. MTT procedures were as follows: after removal of test medium, 500 uL of 0.5 mg/ml of 3-[4,5-dimethylthiazol-2-y]2,5-diphenyltetrazoliumbromide solution was added to the cells. Following a 4-hour incubation at 37 C and 5% CO2 to allow formazan-crystal formation, the MTT solution was removed and blue formazan salt crystals were solubilized using 500uL anhydrous isopropanol with shaking for 20 minutes. Absorbance was read at 570 and 650nm using a Packard Fusion microplate reader. Background correction of absorbance units was used to determine percent change relative to controls. […]
Compound,outcome,AC50
Cc1cccc(C)c1C,inactive,–
Nc1cc([N+](=O)[O-])ccc1Cl,–,39.3 µM (active)
O=c1cc(-c2ccccc2)oc2cc(O)cc(O)c12,–,16.6 µM (active)
c1ccc(CCCc2ccccn2)cc1,inactive,–
O=C(O)C[C@H](O)C[C@H](O)/C=C/c1c(C2CC2)nc2ccccc2c1-c1ccc(F)cc1,–,0.0582 µM (active)
O=C(O)c1ccc([N+](=O)[O-])cc1,inactive,–
NC(=O)Nc1ccc(Cl)cc1,inactive,–
CC1(C)[C@H](C(=O)OCc2cccc(Oc3ccccc3)c2)[C@@H]1C=C(Cl)Cl,inactive,–
COc1cc2ncnc(Nc3cccc(Cl)c3)c2cc1OC,inactive,–
C=CCOc1nc(OCC=C)nc(OCC=C)n1,inactive,–
C=CC(C)(C)O,inactive,–
CC(C)c1cccc(O)c1,–,39 µM (active)
CC(C)=CCCC(C)=CCCC(C)=CCO,–,31.5 µM (active)
CSc1nc(NC2CC2)nc(NC(C)(C)C)n1,inactive,–
C#C[C@]1(O)CC[C@H]2[C@@H]3CCC4=Cc5oncc5C[C@]4(C)[C@H]3CC[C@@]21C,–,0.871 µM (active)
Cc1ccc2n[nH]nc2c1,inactive,–
Nc1ccc(F)c([N+](=O)[O-])c1,–,37.7 µM (active)
